From PubChem
GLP1R cytotox: qHTS of GLP-1 Receptor Inverse Agonists: Cytotox Screen | HEK293 cAMP-luciferase reporter cells, luminescence, 24 h | Potency, µM (doses to about 38.3 µM), usual class: inhibitors | 0.13% of 410,000 active | AID 624418, 2012;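 further: loss of luciferase light is scored as toxicity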
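Luminescence readout: signal drop marks cytotoxicity. Plated cells grew 12 h at 37 °C, 5% CO2, received 23 nL compound for 24 h, then got luciferase reagent, read after 12 min at RT.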
GLP-1R inv ag: qHTS of GLP-1 Receptor Inverse Agonists (Inhibition Mode) | HEK293 GLP-1R CRE-luciferase, luminescence, 24 h; GLP-1R form is constitutively active | Potency, µM (series often up to 38.3 µM), hits mostly inhibitors | 1.6% of 410,000 active; further: nearly all actives have a fitted effect of over 55% in size
Target sequence (P43220 whole entry, looked up): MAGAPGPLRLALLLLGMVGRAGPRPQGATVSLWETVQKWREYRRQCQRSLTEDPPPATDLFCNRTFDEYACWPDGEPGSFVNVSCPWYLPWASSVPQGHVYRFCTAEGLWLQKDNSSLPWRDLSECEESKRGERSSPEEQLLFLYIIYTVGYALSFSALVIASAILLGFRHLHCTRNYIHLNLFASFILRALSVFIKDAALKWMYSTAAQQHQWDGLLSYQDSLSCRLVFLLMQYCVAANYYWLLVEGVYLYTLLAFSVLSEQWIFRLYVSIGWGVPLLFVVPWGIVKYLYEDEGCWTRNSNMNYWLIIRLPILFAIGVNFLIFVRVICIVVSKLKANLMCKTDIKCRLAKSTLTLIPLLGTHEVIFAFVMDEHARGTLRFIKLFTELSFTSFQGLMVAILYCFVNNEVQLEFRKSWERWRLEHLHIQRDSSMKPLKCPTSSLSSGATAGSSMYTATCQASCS
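Using stably transfected HEK293 (constitutively active GLP-1R, cAMP-luciferase reporter), compounds were incubated 24 hr and luciferase measured by luminescence.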
GLP1R ag: qHTS of GLP-1 Receptor Agonists | Glucagon-like peptide 1 receptor (Homo sapiens), P43220 | HEK293 GLP-1R CRE-luciferase, luminescence, 4-6 h; cells express a hypersensitive GLP-1R form | Potency, µM (series often up to 45.6 µM), most hits filed as activators | 0.007% of 380,000 active | AID 624172, 2012
Of the large screens only hits and unclear results are named; the others gave an inactive call. A selection: hits, their analogues and other compounds. The true share with any hit is near 1.7%. The call rests on the fitted dose curve; in most records, active means well fitted curve in the direction sought with a large enough effect; inconclusive means small, poorly fitted or top-dose-only effect, or another doubt; inactive means no such curve, though single readings can be large; an effect the other way counts as inactive or inconclusive.

Cc1ccc(-n2nc3c(c2NC(=O)C(C)C)CS(=O)(=O)C3)cc1	none
OCC1(Cc2cccc(Cl)c2)CCCN(Cc2ccc(F)c(F)c2)C1 (stereo not drawn)	GLP-1R inv ag 10µM
O=C(CC(c1ccccc1)c1ccccc1O)N1CCCC1 (stereo not drawn)	none
O=C(CCC1N=C2c3ccccc3N=C(SCC(=O)Nc3ccccc3F)N2C1=O)NCc1ccccc1 (stereo not drawn)	none (no result: GLP1R ag)
Cc1cn2c(=O)c(S(=O)(=O)Nc3ccc(N4CCOCC4)cc3)c(C)nc2s1	none (no result: GLP1R ag)
Cc1cc(Br)c(OCc2ccc(C(=O)N/N=C/c3ccc[nH]3)cc2)c(Br)c1	none
CCCCNC(=O)c1nc(C2CCN(S(=O)(=O)c3cccc(C(F)(F)F)c3)CC2)oc1-c1ccccc1	GLP-1R inv ag inconclusive
Cc1nn(CCC(=O)NC(C)C)c(=O)c2nn(-c3ccccc3)c(C)c12	none (no result: GLP1R ag)
CC(=O)c1ccc(CCCc2ccc(C(C)=O)cc2)cc1	none
Cc1cccc(OCc2nc(CC(=O)Nc3ccc(C)c(C)c3)cs2)c1	none (no result: GLP1R ag)
Cc1noc(C)c1S(=O)(=O)NC(=O)C1(C)CCN1C(=O)C1(c2ccc(Cl)cc2)CC1 (stereo not drawn)	none
C=C(C)CNC(=S)N/N=C1\CCCCc2ccccc21	GLP1R cytotox 4µM, GLP-1R inv ag inconclusive
COc1ccc(N2C(=O)CSC2c2ccccc2[N+](=O)[O-])cc1 (stereo not drawn)	none
O=C(NC(=S)NC1CCC(O)CC1)c1ccco1 (stereo not drawn)	none
c1ccc(CNc2nc(N3CCN(Cc4ccccc4)CC3)nc3ccccc23)cc1	GLP-1R inv ag 4µM
Cc1c(C(=O)Nc2ccc(C(=O)O)cc2)nnn1-c1ccccc1	GLP-1R inv ag 1.78µM (no result: GLP1R ag)
Cc1cccc(CNC(=O)CS(=O)(=O)c2cccc3nsnc23)c1	none
CC1CCCN(S(=O)(=O)c2ccc(NC(=O)CN3CCCCC3)cc2)C1 (stereo not drawn)	GLP-1R inv ag 22µM
O=C(Nc1ccc(OCC(F)(F)C(F)F)c(C(F)(F)F)c1)c1ccc(Cl)cc1	GLP-1R inv ag 3.55µM
Cc1ccc(Cn2c(CO)cnc2SCC(=O)Nc2cccc(F)c2)cc1	none
CC(C)Cc1ccc(C(C)C(=O)Nc2ccc(O)cc2)cc1 (stereo not drawn)	GLP-1R inv ag inconclusive
Oc1ccccc1N1CCN(c2ncnc3scc(-c4ccccc4)c23)CC1	GLP-1R inv ag 11µM
CCCCN1CC(COCc2ccccc2)Oc2cccc(Oc3ccc(F)cc3)c2S1(=O)=O (stereo not drawn)	GLP-1R inv ag 3.5µM
CC(C)(C)OC(=O)NCCCC[C@H](NC(=O)c1nc[nH]c1C(=O)N[C@@H](CCCCNC(=O)OC(C)(C)C)C(=O)OC(C)(C)C)C(=O)OC(C)(C)C	GLP-1R inv ag inconclusive
CCCCC/C(C=O)=C/c1ccccc1	none (no result: GLP1R cytotox, GLP-1R inv ag)
O=C(Cc1ccccc1)NCC(=O)OCc1cccc([N+](=O)[O-])c1	none
Cc1ccc(NC(=O)CSc2nc3ccc(Br)cc3[nH]2)c(C)c1	none (no result: GLP1R ag)
CN(C)CCCN(C(=O)c1sc2ccccc2c1Cl)c1nc2ccc(F)cc2s1	GLP-1R inv ag 10µM
Cc1ccc(C)c(NC(=O)CSc2c(C)cnc3c2c(=O)n(C)c(=O)n3C)c1	none (no result: GLP1R ag)
CC(=O)Nc1ccc(S(=O)(=O)NCC2CCC(C(=O)NCCCN(C)Cc3ccccc3)CC2)cc1 (stereo not drawn)	GLP-1R inv ag inconclusive
CCCCCOC(=O)CC(C(=O)OCCCCC)N1CCCCC1 (stereo not drawn)	GLP-1R inv ag 12.6µM
Cc1noc(NS(=O)(=O)c2ccc(NC(=O)c3cc4ccccc4o3)cc2)c1C	none
CC1CCCN(CC(=O)Nc2ccc(S(=O)(=O)N3CCCCC3)cc2)C1 (stereo not drawn)	none
COc1ccc(C(=O)NC(C)C2CC3CCC2C3)c(OC)c1 (stereo not drawn)	GLP-1R inv ag 10µM
O=C(N[C@H]1CCC(=O)N([C@H](CSc2ccc(Br)cc2)Cc2ccccc2)CC1)OCc1ccccc1	GLP-1R inv ag 3.98µM
COc1ccccc1CNC(=O)c1ccc2nc(N3CCCCC3)sc2c1	none (no result: GLP1R ag)
Cc1ccnc(NCc2c(O)ccc3ccccc23)c1	none
COc1ccc(-c2nc3ccccc3c(C(=O)Nc3ccc(S(=O)(=O)Nc4cc(C)on4)cc3)c2C)cc1	GLP-1R inv ag 5.01µM
CN(C)c1ccc(CN(CC2CCCO2)C(=O)c2ccc(Br)cc2)cc1 (stereo not drawn)	none (no result: GLP1R ag)
O=C(NC12CC3CC(CC(C3)C1)C2)c1cc(F)c(F)cc1Cl	GLP-1R inv ag 10µM
Cc1cc(C)c(NC(=S)N(CCN2CCCCC2)Cc2ccco2)c(C)c1	GLP1R cytotox inconclusive, GLP-1R inv ag inconclusive
OCCCc1nc2ccccc2n1CCc1ccccc1	none
Cc1ccc(-c2cc(C(=O)Nc3ccc(S(=O)(=O)N4CC(C)OC(C)C4)cc3)[nH]n2)c(O)c1 (stereo not drawn)	GLP-1R inv ag 1.1µM
CCc1ccc(NC(=O)CN2CCCN(Cc3cccc(Cl)c3)S2(=O)=O)cc1	none (no result: GLP1R ag)
COc1ccc(NC(=O)Nc2nnc(N3CCCC3)s2)cc1	none (no result: GLP1R ag)
Nc1c(-c2nc(-c3ccccc3Cl)no2)nnn1-c1ccccc1C(F)(F)F	none (no result: GLP1R ag)
Cn1ccnc1SCCNC(=O)CCc1nnc(CCc2ccccc2)o1	none
Cc1ccc2nc(N(CCCN(C)C)C(=O)CCc3ccccc3)sc2c1	GLP1R cytotox inconclusive, GLP-1R inv ag inconclusive
CC(C)(C)NCC(O)COc1ccccc1C(=O)CCc1ccccc1 (stereo not drawn)	GLP1R cytotox inconclusive, GLP-1R inv ag 11µM
CC(Oc1ccccc1)C(=O)NNC(=O)c1ccccn1 (stereo not drawn)	GLP1R cytotox inconclusive, GLP-1R inv ag inconclusive
Cc1ccc(OCC(=O)N2N=C(C(F)(F)F)CC2(O)C(C)(C)C)cc1C (stereo not drawn)	none
COc1cc(C)cc2oc(=O)c(CC(=O)N3CCN(C(=O)C4COc5ccccc5O4)CC3)c(C)c12 (stereo not drawn)	GLP-1R inv ag 10µM
O=C(COc1ccc(-c2ccccc2)cc1)N/N=C/c1cccnc1	none
O=C(Oc1c(CN2CCOCC2)cc(Cl)c2cccnc12)c1ccccc1	GLP-1R inv ag inconclusive
O=[N+]([O-])c1ccccc1/C=C/C=N/n1c(-c2ccccc2F)n[nH]c1=S	none
O=C(CCCn1ncn2c(cc3occc32)c1=O)NCc1cccc(Cl)c1	none
O=C(CCCOc1ccc(Cl)cc1Cl)N/N=C/c1ccccc1	GLP1R ag inconclusive
CCOC(=O)C1=C(CNCCc2ccc(Cl)cc2)NC(=O)NC1c1cccc([N+](=O)[O-])c1 (stereo not drawn)	GLP-1R inv ag 10µM
C[C@H](O)CNC(=O)c1[nH]cnc1C(=O)Nc1cccc(Cl)c1	none
OC(c1ccccc1)(c1ccccc1)C1CCN(CCCOc2ccc3c(c2)CCCC3)CC1	GLP1R cytotox inconclusive, GLP-1R inv ag 7.9µM
CN1CCCC1CCNc1ccc2sc3ccccc3c(=O)c2c1 (stereo not drawn)	GLP1R cytotox inconclusive, GLP-1R inv ag 14.1µM
Cc1c(Cl)ccc2sc(N3CCN(C(=O)C4=COCCO4)CC3)nc12	none
COc1cc(C2C(C#N)=C(N)N(Nc3ccccc3)C3=C2C(=O)CC(C)(C)C3)ccc1OCc1ccccc1 (stereo not drawn)	GLP-1R inv ag 3.2µM
Cc1ccc(N2CCN(C(=O)c3cc(S(=O)(=O)N4CCCCC4)c[nH]3)CC2)c(C)c1	none (no result: GLP1R ag)
